Test [1] in a line: NCI Yeast Anticancer Drug Screen. Data for the rad50 strain (AID 155).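 Note: 0% = growth of vehicle-only cultures of the same strain.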 The settings on record: S. cerevisiae rad50 strain growth inhibition; at 50.0 µM; stronger effect = higher value. An outline of the steps:
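Inhibition values express reduced yeast growth in compound-treated cultures relative to vehicle-treated controls.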

The nature of test [2]: NCI Yeast Anticancer Drug Screen. Data for the mec2-1 strain (AID 157). The settings on record: S. cerevisiae mec2-1 strain, at 50.0 µM, stronger effect = higher value. An outline of the steps:
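Mutant yeast (mec2-1) grown with compound; growth inhibition relative to vehicle control reported.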

A short description of test [3]: NCI Yeast Anticancer Drug Screen. Data for the sgs1 mgt1 strain (AID 161).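 Note: 0% = growth of cultures given vehicle only.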 The settings on record: S. cerevisiae sgs1 mgt1 strain, at 50.0 µM, stronger effect = higher value. An outline of the steps:
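This yeast growth screen uses a strain with defined DNA-repair lesions; compound-treated growth is compared with vehicle-treated growth.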

Test [4] can be described thus: NCI Yeast Anticancer Drug Screen. Data for the cln2 rad14 strain (AID 165).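 Note: 0% = growth equal to vehicle treated cultures.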 The settings on record: S. cerevisiae cln2 rad14 strain, at 50.0 µM, stronger effect = higher value. An outline of the steps: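 Readout is yeast growth inhibition versus vehicle-treated controls, using a strain with cln2 and rad14 alterations exposed to compound.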
Test [5] can be described thus: NCI Yeast Anticancer Drug Screen. Data for the bub3 strain (AID 167). Conditions: S. cerevisiae bub3 mutant strain, at 50.0 µM, stronger effect = higher value. An outline of the steps:
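Steps: expose the mutant yeast strain to compound; grow alongside vehicle-treated cultures; measure growth; express inhibition against the vehicle cultures.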

Test [6] in a line: NCI Yeast Anticancer Drug Screen. Data for the mlh1 rad18 strain (AID 175). Conditions: S. cerevisiae mlh1 rad18 strain growth inhibition; at 50.0 µM; stronger effect = higher value. An outline of the steps:
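Genetically defined yeast (DNA repair-deficient) exposed to compounds; growth inhibition determined relative to vehicle.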

The panel holds about 79,000 compounds, 15% with a hit somewhere; the sample as a whole holds those more often. Unmarked numbers belong to inactive results. The source made the active and inactive calls. Cut-off read from the data, not from the text of the source: active = growth inhibition above about 70%; inactive = the rest.

From PubChem BioAssay (NCI) come the findings set out here.

As to `Cc1cc2nc(/C(C#N)=C/c3cc(Cl)cc(Cl)c3O)[nH]c2cc1C`, the growth inhibition in test [1] is 16.2%; in test [2] it was 22.4%; in test [3] it was 33%; in test [4], 28.1%; in test [5], 19.4%; in test [6], -3.35%.

On to `CCOC(=O)C(C(=O)/C=C\c1ccccc1)(C(c1ccccc1)c1ccccc1)C(c1ccccc1)c1ccccc1`, for which the growth inhibition was -9.7% in test [1]; 14.7% in test [2]; 5% in test [3]; -38.5% in test [4]; 2.9% in test [5]; 2.1% in test [6].

With `CCOc1ccc(NC(=O)C(Br)C(Br)C(=O)O)cc1` (stereo unspecified), the growth inhibition was 85.7% (active) in test [1]; 98.5% (active) in test [2]; 96.8% (active) in test [3]; 95.4% (active) in test [4]; 98.5% (active) in test [5]; 94.6% (active) in test [6].

For the molecule `CS(=O)(=O)OCc1nnn(-c2ccccc2)c1COS(C)(=O)=O`, the growth inhibition in test [1] was 7.2%; in test [2] it was -9.1%; in test [3], -3.5%; in test [4], -40.5%; in test [5] it was 11.5%; in test [6], -11.7%.

Consider `CC(=O)OC(C(=O)N(c1ccccc1)c1ccccc1)c1ccccc1` (stereo unspecified), for which the growth inhibition in test [1] was 3.5%; in test [2] it was 27.4%; in test [3], 10.9%; in test [4], 18.2%; in test [5] it was 7.35%; in test [6] it was 16.1%.

Consider `OCc1sccc1-n1cccc1`, for which the growth inhibition is -19.4% in test [1]; -47.5% in test [2]; -16.6% in test [3]; 5.75% in test [4]; -48.5% in test [5]; -28.6% in test [6].

In the case of `CC(=O)NNc1nc(C)c(C(=O)/C=C/c2ccccc2Cl)s1`, the growth inhibition is 37.5% in test [1]; 16.1% in test [2]; 17.4% in test [3]; 19.4% in test [4]; 23.1% in test [5]; 43.5% in test [6].

Turning to `CC(C)N(C(=O)C12C3C4C1(I)C1C2C3(I)C41C(=O)N(C(C)C)C(C)C)C(C)C` (stereo unspecified), the growth inhibition in test [1] was -9.55%; in test [2], 23.1%; in test [3] it was 25.9%; in test [4], 18.6%; in test [5], -0.25%; in test [6], -12.2%.

On to `CCN(CC)c1ccc(NC(=S)Nc2cccc(C(F)(F)F)c2)c(C)c1`, for which the growth inhibition in test [1] is 35.9%; in test [2], 21.6%; in test [3] it was 52.2%; in test [4] it was 1.9%; in test [5], 2.45%; in test [6], 19.2%.

Regarding `COc1ccc(N2C(=O)C3c4[nH]c5ccccc5c4C4CCC(C(C)(C)C)CC4C3C2=O)c(C)c1` (stereo unspecified), the growth inhibition in test [1] is 11.9%; in test [2], 1.95%; in test [3], 14.7%; in test [4], 17.1%; in test [5] it was -2.45%; in test [6] it was 17.1%.

On to `C=C(C)COc1ccc(C)cc1Br`, for which the growth inhibition in test [1] was -4.05%; in test [2], -4.05%; in test [3] it was 0%; in test [4], -51.8%; in test [5] it was 7.1%; in test [6] it was -13%.

For the molecule `O=[N+]([O-])c1ccc(/C=N\N=P(c2ccccc2)(c2ccccc2)c2ccccc2)cc1`, the growth inhibition was -6.25% in test [1]; 3.25% in test [2]; 12.8% in test [3]; 1.9% in test [4]; -4.65% in test [5]; -3.85% in test [6].

Take `CCCCOC(=O)C1CC2OC2CC1C(=O)OCCOCCOC(=O)C1CC2OC2CC1C(=O)OCCCC` (stereo unspecified): the growth inhibition in test [1] was -18.3%; in test [2], -6.45%; in test [3], -14.4%; in test [4] it was -39.9%; in test [5], 14.6%; in test [6], -42.5%.

Turning to `COc1cc(C(=O)Oc2c(C#N)sc3c2c(=O)n(-c2ccccc2)c(=S)n3-c2ccccc2)cc(OC)c1OC`, the growth inhibition was 22.8% in test [1]; 3.2% in test [2]; 12.1% in test [3]; 10.2% in test [4]; 21.9% in test [5]; 20.5% in test [6].

Turning to `C=CCCc1cc(OC)ccc1C(=O)C(C)C`, the growth inhibition in test [1] is 4.3%; in test [2] it was -17.8%; in test [3] it was -20.1%; in test [4] it was -20.8%; in test [5] it was 0.2%; in test [6], -12.6%.

In the case of `COc1ccccc1/C=C1\CCC(CCN2CCOCC2)C1=O` (stereo unspecified), the growth inhibition in test [1] is 44.4%; in test [2], 37.7%; in test [3], 52.5%; in test [4] it was 58.6%; in test [5] it was 39.9%; in test [6] it was 41.5%.

`CCc1c2c(nc3ccc(O)cc13)-c1cc3c(c(=O)n1C2)COC(=O)[C@]3(O)CC`: the growth inhibition in test [1] is 33.2%; in test [2] it was -5.5%; in test [3] it was -5.9%; in test [4] it was 10.6%; in test [5], 7.5%; in test [6], -7.25%.

Regarding `COc1cc2ccc3c4cc5c(cc4cnc3c2cc1OC)OCO5`, the growth inhibition in test [1] is -0.65%; in test [2] it was -3.45%; in test [3] it was -15.7%; in test [4] it was -25.9%; in test [5], -1.1%; in test [6] it was -16.7%.

On to `CCCCCCCC(=O)OCC(COC(=O)CCCCCCC)OC(=O)CCCCCCC`, for which the growth inhibition was 40.8% in test [1]; 3.6% in test [2]; 1.6% in test [3]; -33.5% in test [4]; 9.55% in test [5]; 27.1% in test [6].

Regarding `COC(=O)C(CC(=O)Nc1ccc(C)cc1)C(=O)C(=O)Nc1c(C(C)C)cccc1C(C)C` (stereo unspecified), the growth inhibition in test [1] was -43.4%; in test [2] it was -17.8%; in test [3], -7.5%; in test [4] it was 6.1%; in test [5] it was -9.9%; in test [6] it was -25.2%.

Turning to `Cc1csc(NNC(=O)Nc2ccccc2)n1`, the growth inhibition in test [1] is 36.7%; in test [2], 14.2%; in test [3], -35.5%; in test [4] it was 18.4%; in test [5], -8.65%; in test [6], 7.5%.
